Tau ThT inhib – qHTS for Inhibitors of Tau Fibril Formation, Thioflavin T Binding. AID 1460, 2008. Microtubule-associated protein tau (Homo sapiens), P10636. Potency, µM (doses to about 57.4 µM), for inactives: top-dose activity, negative = inhibition, most hits filed as inhibitors. recombinant tau K18 P301L, heparin-induced fibrillization, ThT fluorescence. actives 2.1% (n = 270,000); also: nearly all actives have a fitted effect of over 55% in size
Target sequence (P10636 561-689 P618L limits assumed): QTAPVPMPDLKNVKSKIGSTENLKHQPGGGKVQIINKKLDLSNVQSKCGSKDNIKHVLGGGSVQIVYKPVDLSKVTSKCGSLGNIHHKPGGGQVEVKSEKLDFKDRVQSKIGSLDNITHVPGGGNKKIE
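Recombinant human tau K18 fragment […] carrying P301L, 15 uM unlabeled plus 0.24 uM Alexa 594-labeled, was fibrillized with 20 uM heparin in 100 mM sodium acetate pH 7 for 6 hr at 37 C; 30 uM ThT fluorescence read after 1 hr.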
TexasRed fluor – Total Fluorescence Counterscreen for Inhibitors of the Interaction of Thyroid Hormone Receptor and Steroid Receptor Coregulator 2; Potency, µM (doses to about 106 µM), without a hit: top-dose fluorescence change, negative = quenching; TRb/SRC2 Texas Red total fluorescence interference; AID 1479, 2009; actives 0.29% (n = 280,000); active = well fitted curve in either direction with a large enough effect; inconclusive = small, poorly fitted or top-dose-only effect
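Flags fluorescent or light-absorbing compounds by total fluorescence, S + 2P, at 555 nm excitation and 632 nm emission. Mixture: 20 nM Texas Red SRC2 peptide, 0.6 uM human TRb LBD, 1 uM T3, 5% DMSO; compound exposure 5 h at ambient temperature.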
Tau fluor counter – Counterscreen qHTS for Inhibitors of Tau Fibril Formation, Fluorescence Polarization | tau K18 P301L (four-repeat tau fragment) Alexa594 fluorescence, heparin fibrillization | Potency, µM (series often up to 57.7 µM), without a hit: at the top dose activity change, negative = decrease | actives 0.93% (n = 280,000) | AID 1463, 2008; also: nearly all actives have a fitted effect of over 55% in size
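Human K18 P301L tau (15 uM unlabeled plus 0.24 uM Alexa 594-labeled, final) in 100 mM sodium acetate pH 7 was mixed with compound and 20 uM heparin and incubated 6 hr at 37 C.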
TRb-SRC2 inh – qHTS for Inhibitors of the Interaction of Thyroid Hormone Receptor and Steroid Receptor Coregulator 2; Thyroid hormone receptor beta (Homo sapiens), P10828; TRbeta-SRC2 peptide binding, fluorescence polarization; receptor liganded with 1 µM T3; Potency, µM (titrated, usually from 106 µM), for inactives: at the top dose activity change, negative = inhibition, hits mostly inhibitors; actives 0.065% (n = 280,000);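 also: plate controls were bound peptide for no effect and peptide without receptor for full effect; nearly all actives have a fitted effect of over 50% in size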
Target sequence (P10828 whole entry, looked up): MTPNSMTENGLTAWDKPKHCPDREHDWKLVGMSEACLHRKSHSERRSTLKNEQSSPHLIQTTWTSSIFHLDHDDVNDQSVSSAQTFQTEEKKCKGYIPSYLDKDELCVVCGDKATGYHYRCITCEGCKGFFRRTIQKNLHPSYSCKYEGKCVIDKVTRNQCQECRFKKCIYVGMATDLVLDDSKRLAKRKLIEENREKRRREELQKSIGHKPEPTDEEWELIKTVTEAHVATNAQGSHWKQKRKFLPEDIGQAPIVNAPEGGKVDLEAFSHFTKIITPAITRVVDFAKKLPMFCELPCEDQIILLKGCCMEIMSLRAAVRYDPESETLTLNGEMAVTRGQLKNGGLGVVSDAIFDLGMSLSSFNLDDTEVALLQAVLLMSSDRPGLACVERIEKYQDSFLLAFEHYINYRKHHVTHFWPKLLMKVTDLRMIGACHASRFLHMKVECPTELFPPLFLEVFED
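TRb LBD 0.6 uM + Texas Red SRC2 peptide 20 nM, 1 uM T3, Tris buffer w/ 5% DMSO; compound pinned, 5 h RT; FP read ex 555/em 632; normalized to unbound and bound controls.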
Tau FP inhib – qHTS for Inhibitors of Tau Fibril Formation, Fluorescence Polarization | Microtubule-associated protein tau (Homo sapiens), P10636 | K18 P301L tau heparin fibrillization, Alexa594 FP, 6 h | Potency, µM (top dose mostly 57.7 µM), for the others: at the top dose activity, negative = inhibition, most hits filed as inhibitors | actives 0.39% (n = 280,000); also: nearly all actives have a fitted effect of over 55% in size
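Recombinant K18 P301L […], labeled with Alexa 594 at 0.24 uM over 15 uM unlabeled; heparin inducer 20 uM final; 37 C, 6 hr; FP endpoint.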
Numbers without * were called inactive; ? = inconclusive; nt = no result given; [ ] = remark or other dose. The list is not random: actives were taken first. Their share in the collection is about 3.1%. Unless noted, calls follow the shape of the dose curve; as a rule, active = well fitted curve in the direction sought with a large enough effect; inconclusive = small, poorly fitted or top-dose-only effect, or another doubt; inactive = no such curve, though single readings can be large; an effect the other way counts as inactive or inconclusive. Unless noted, % is scaled to controls: 0 for no effect and ±100 for the full control effect; potency is read from the fitted curve at half-maximal effect.

SMILES	Tau ThT inhib	TexasRed fluor	Tau fluor counter	TRb-SRC2 inh	Tau FP inhib
NS(=O)(=O)c1ccc(N/N=C/c2ccccc2C(=O)O)c([N+](=O)[O-])c1	?	-12.7%	-6.4%	5.7%	8.8%
CC(C)CN(c1ccccc1)S(=O)(=O)c1nnc(NC(=O)C2CCCCC2)s1	?	4.47µM*[quencher]	-10.6%	-16.7%	0.4%
Cc1ccccc1NCC(=O)N=Nc1c(O)[nH]c2ccc([N+](=O)[O-])cc12	?	-5.1%	17.8µM*[quencher]	6.8%	6.3%
Cc1cc([N+](=O)[O-])c2c(c1C)C1C=CCC1C(c1ccccn1)N2 (stereo unspecified)	15.8µM*	-5.3%	?	-4.1%	?
Cc1cc(-c2csc(NC(=O)c3ccc(=O)[nH]c3)n2)c(C)n1Cc1ccco1	3.98µM*	?	?	4.4%	?
CCCCCCn1c(=O)[nH]c2nc3cc(N)ccc3nc2c1=O	28.2µM*	0.0%	?	1.7%	?
COc1ccc(NC(=O)Cn2c(SCc3cc(C)ccc3C)nc3ccncc32)c(OC)c1OC	?	-1.0%	8.91µM*[quencher]	0.6%	-7.6%
Cc1ccc2c(c1)C(=O)OC2=O	nt	1.8%[201 µM]	nt	12.8%[201 µM]	nt
S=C(Nc1ccc(Nc2ccccc2)cc1)NC1CCCCCC1	-16.4%	-2.8%	10µM*[quencher]	1.7%	9.4%
O=c1ccc(N=Nc2ccccc2)ccc1O	4.47µM*	-4.2%	?	-2.0%	-3.2%
CC1CC=CC2C1C(=O)N(Cc1ccccc1)C2c1cccc([N+](=O)[O-])c1 (stereo unspecified)	nt	-2.1%	nt	-2.3%	nt
O=C(Nc1ccc(N2CCOCC2)cc1)c1cc2c(s1)CCCC2	?	-1.5%	-23.1%	1.6%	6.3%
CCN1CCN(c2ccc(NC(=O)c3ccc([N+](=O)[O-])o3)cc2Cl)CC1	?	-4.8%	-18.1%	-4.0%	2.3%
CN(C)/C=C1\C(=O)N(c2ccc([N+](=O)[O-])cc2)N=C1c1ccccc1	17.8µM*	-4.5%	?	-2.7%	?
CCN(CC)C(=O)Cn1nnc2sc(-c3ccccc3)cc2c1=O	-6.4%	-0.8%	-10.1%	1.3%	3.8%
COc1ccc(-c2cc(C3CCN(C(=O)OC(C)(C)C)CC3)[nH]n2)cc1	-13.9%	-3.8%	-16.4%	-1.0%	-6.3%
CCN(c1ccccc1)S(=O)(=O)c1nnc(NC(=O)C2CCCCC2)s1	3.55µM*	5.4%	-22.0%	-2.3%	5.8%
Cc1cc(Nc2ccc(Cl)cc2)n2cnnc2n1	-1.9%	-0.7%	-5.8%	-6.0%	-4.2%
CN(C)c1ccc(NC2=C(Cl)C(=O)c3ccccc3C2=O)cc1	7.94µM*	-21.8%	3.55µM*[quencher]	-29.9%	14.1µM*
CC1CCCN(C(=S)Nc2ccc(Nc3ccccc3)cc2)C1 (stereo unspecified)	?	-6.4%	12.6µM*[quencher]	-3.3%	?
NS(=O)(=O)c1ccc(N/N=C/c2ccc(O)cc2O)c([N+](=O)[O-])c1	2.24µM*	-7.7%	?	1.8%	-2.4%
N#C/C(=N\Nc1ccc(S(=O)(=O)N2CCc3ccccc32)cc1)C(N)=S	14.1µM*	-0.9%	?	0.7%	15.6%
O=[N+]([O-])c1cccc(N/N=C/c2cccc3ccccc23)c1	?	-36.2%	8.91µM*[quencher]	-1.2%	-2.1%
COc1ccc(Nc2nc3ccccc3nc2-n2nc(C)cc2C)cc1	-8.4%	1.5%	?	-8.4%	10.0%
Cc1cccc(NC2=C(NC(=O)c3ccccc3)C(=O)c3ccccc3C2=O)c1	?	-3.5%	-22.9%	6.4%	-2.9%
SMILES	Tau ThT inhib	TexasRed fluor	Tau fluor counter	TRb-SRC2 inh	Tau FP inhib
C/C(=N\Nc1nc2c(s1)CCCC2)c1ccccc1	14.1µM*	0.6%	?	-16.3%	-8.5%
CC1=NN(c2ccc([N+](=O)[O-])cc2)C(=O)/C1=C\N(C)C	12.6µM*	-4.1%	-23.9%	3.8%	0.8%
CC(C)CC(=O)Nc1nnc(S(=O)(=O)N(CC(C)C)c2ccccc2)s1	?	6.0%	-1.7%	-6.6%	-2.8%
Cc1ccc(NC(=O)c2ccc(N3CCOCC3)c([N+](=O)[O-])c2)cc1S(=O)(=O)N1CCOCC1	?	-2.3%	-29.1%	2.7%	?
Cc1cc(N2CCN(C)CC2)nc2ccc(NC(=O)Nc3ccc(F)cc3F)cc12	?	-4.4%	15.8µM*[quencher]	-6.1%	?
COc1cccc(-n2cc(C(=O)Nc3cc(C)c(Cl)cc3OC)c3ccccc3c2=O)c1	1.2%	-21.0%	-8.7%	2.6%	-3.6%
COC(=O)C1(C)NC(c2ccco2)C2C(=O)N(c3ccc(F)cc3)C(=O)C21 (stereo unspecified)	-2.5%	-2.9%	2.4%	5.8%	-3.4%
OCc1ccc(-c2ccc(-c3ccc(CO)s3)o2)s1	?	-3.6%	?	0.3%	12.9%
C/C(=N\Nc1cccc([N+](=O)[O-])c1)c1cc2ccccc2o1	?	-2.6%	?	1.5%	7.6%
Cc1cccc2sc(N(Cc3cccnc3)C(=O)C3CCCCC3)nc12	?	-0.5%	-20.0%	-7.8%	1.9%
COC(=O)c1ccc(N2CCC(c3cc(-c4ccc(OC)cc4)n[nH]3)CC2)c([N+](=O)[O-])c1	3.55µM*	0.0%	?	-11.6%	?
CC(=O)c1ccc(NC(=O)c2ccc3c(c2)N(Cc2cccc(Cl)c2)C(=O)c2ccccc2S3(=O)=O)cc1	-10.2%	-1.2%	?	7.0%	15.8µM*
COc1cc(/C=N/Nc2nnc3c(n2)[nH]c2ccccc23)ccc1O	0.708µM*	1.5%	-23.9%	8.3%	6.4%
CCOC(=O)c1ccc(NC(=O)CC(=O)Nc2ccc3nc4n(c(=O)c3c2)CCCCC4)cc1	-7.2%	-1.5%	-11.7%	11.1%	-10.1%
COCCCNC(=O)CSc1nc2cc3c(cc2c(=O)n1CCCC(=O)NCc1ccc2c(c1)OCO2)OCO3	4.4%	2.5%	-0.2%	1.1%	-0.1%
O=[N+]([O-])c1ccc2[nH]c(O)c(N=NC(=S)Nc3cccnc3)c2c1	2.24µM*	-24.2%	?	-0.9%	12.2%
Cc1nn2c(=O)cc(COC(=O)c3ccccc3NC(=O)C(C)Oc3ccccc3)nc2s1 (stereo unspecified)	-1.7%	-0.4%	0.6%	6.8%	6.9%

Assay outcomes deposited in PubChem by National Center for Advancing Translational Sciences (NCATS).
